Source: PubChem (ICCB-Longwood Screening Facility, Harvard Medical School)
Vaccinia pol inh: inhibitors of vaccinia virus processive DNA synthesis (E9 polymerase). in vitro processive DNA synthesis, absorbance read-out; stronger effect = lower value. normalized absorbance, % (no concentration beside the values). hit rate 0.94% among 46,000. AID 493162; in the data active = normalized absorbance mostly below about 85%, no sharp cut-off; inactive = mostly above about 86%
Numbers without * were called inactive. This is one part of a sample in which hits are shown more often than they occur.

SMILES	Vaccinia pol inh
C=CCOc1ccccc1CNc1ncn[nH]1	84.1
CC1CN(C(=O)N2CCC(C(=O)O)CC2)c2cc(Cl)ccc2O1 (stereo not drawn)	67.7*
COc1ccc(C2=C(C#N)C(=O)OC2)cc1	89.6
O=C(O)c1cc(Cl)nnc1Cl	102.8
COc1ccc2[nH]c3c(N(C)C)ncnc3c2c1	64.0*
Clc1ccc2oc(-c3ccccc3)cc(=NCCN3CCOCC3)c2c1	96.1
Cc1ccc2oc(=O)c3cc(C(=O)NCCN4CCN(Cc5ccccc5)CC4)sc3c2c1	98.3
Cc1cccc(-n2c(O)c(C3=c4ccccc4=NC3=O)sc2=S)c1	99.3
Fc1cccc(CSCc2c(F)cccc2Cl)c1	108.4
CC[N+]12CCC(CC1)C(C(=O)c1cccs1)C2 (stereo not drawn)	98.2
COC(=O)CNC(=O)c1nn(-c2ccc(OC)cc2OC)c(=O)c2ccccc12	106.2
Cc1cccc(OCC(O)CN2CC(C)OC(C)C2)c1 (stereo not drawn)	97.7
Cc1ccccc1OCC(=O)NC(C)(C)C	100.7
Cn1c(NC(=O)c2ccccc2NC(=O)c2ccccc2)nc2ccccc21	99.1
CCCCn1c(N)c(C#N)c2nc3ccccc3nc21	94.6
CC1CCc2[nH]c3ccc(C(=O)O)cc3c2C1 (stereo not drawn)	100.0
Cc1ccc2oc(-c3ccccc3)c(C(=O)O)c(=O)c2c1	87.4
O=C(/C=C1/Sc2ccccc2N(Cc2ccc(F)cc2)C1=O)NCc1ccccc1	103.6
NCCSc1nc2ccccc2[nH]1	100.0
Cc1ccc(Nc2ccc(C)cc2)cc1	99.7
COc1cc2ccc3c(CCN(C)C)cc(OC)c(OC)c3c2cc1OC	60.9*
O=C(NCC1CCCO1)c1ccc2c(c1)N(Cc1ccc(F)cc1)C(=O)/C(=C/c1ccccc1)S2 (stereo not drawn)	88.1
COC(=O)c1ccc(CSc2nnc3n(N)cnn23)cc1	101.1
CC1CCCC(C)N1C(=O)Cn1cc(/C=C2/C(=O)N(C)c3ccccc32)c2ccccc21 (stereo not drawn)	121.7
Cc1sc(/N=C/c2ccco2)c(C#N)c1C	99.6
SMILES	Vaccinia pol inh
O=C(NCCCN1CCCCC1)c1cc(Sc2ccc(F)cc2)nc2ccccc12	101.1
Oc1oc(C=Nc2cccc(C(F)(F)F)c2)c2ccccc12	100.0
Cc1cc2cc(CNC(=O)CCc3ccccc3)ccc2n1C	97.0
O=c1c(-c2nc3ccccc3[nH]2)coc2ccc(Cl)cc12	99.0
CCCn1c(CCC(=O)N2CCc3ccccc3C2)nc2cccnc21	100.1
CC1=NN2C(=N)/C(=C/c3cn(CCOc4c(C)cccc4C)c4ccccc34)C(=O)N=C2S1	100.6
O=C(O)c1cc(-c2cccs2)nc2ccc(Br)cc12	33.8*
Clc1ccc2oc(-c3ccccc3)cc(=NCc3cccnc3)c2c1	66.0*
Cc1ccc(-c2ccc(N)cc2)cc1	93.2
N#Cc1c(-c2ccco2)cc(-c2cccs2)nc1OCc1ccc(F)cc1	89.0
CCCC1CCC(c2ccc(C(=O)CCN(C)C)cc2)CC1 (stereo not drawn)	92.6
N#Cc1c(N)n(CCN)c2nc3ccccc3nc12	84.8*
CCOc1ccc(CCNS(=O)(=O)c2c(C)cc(C)cc2C)cc1OCC	100.5
COc1ccc(CSc2ncn[nH]2)cc1	104.4
CCOc1ccc(N)cc1OCC	101.1
CN1C(=O)/C(=C/c2cn(CC(=O)O)c3ccccc23)c2ccccc21	73.1*
CCOC(=O)CCc1ccc(OCc2c(C)c(C)c(C)c(C)c2C)cc1	96.1
NC(=O)COC(=O)Cc1c(Cl)cccc1Cl	77.6
CCOc1ccc(C2Nn3c(nnc3-c3ccccc3)SC2C(=O)N2C(C)CCCC2C)cc1 (stereo not drawn)	91.9
C(=NCc1ccccc1)c1cn(-c2ccccc2)nc1-c1cccnc1	98.2
Fc1ccc(-c2onc3ccc(-c4ccn[nH]4)cc23)cc1	79.2*
Nc1nnc(CSc2cccc3cccnc23)o1	100.6
CC(C)Cc1ccc(S(=O)(=O)N2CCCc3ccccc32)cc1	95.5
Cc1ccc2c3c(ccc2n1)NC1=C(C(=O)CCC1)C3C1CC=CCC1 (stereo not drawn)	100.6
CC(C)c1ccccc1NC(=O)COC(=O)c1cc(Cl)cc(Cl)c1	104.8
SMILES	Vaccinia pol inh
CC1CCN(C(=O)COC(=O)/C=C/c2cccs2)CC1	107.5
Cc1ccc2oc(=O)c3cc(C(=O)NCCCN4CCCCCC4)sc3c2c1	68.2*
CCN1CCN(c2cc(C)c3ccc(OC)cc3n2)CC1	99.0
CCOC(=O)CSC1C(=O)Nc2ccccc2N=C1c1ccccc1 (stereo not drawn)	100.5
Cc1cc(NCc2cccnc2)c2ccc(Cl)cc2n1	102.8
CCc1cccc2c(=O)c(CN(C)C)c(C)[nH]c12	83.1
Cc1csc(NC(=O)c2ccccc2C(=O)O)c1-c1nc2ccccc2s1	71.7*
CC1CC(C)CN(S(=O)(=O)N2CCCC(C(=O)NC3CCCC(C)C3C)C2)C1 (stereo not drawn)	113.9
CC(Oc1ccccc1)C(=O)N(CC#N)CC#N (stereo not drawn)	94.4
Cn1cc(CCC(=O)NCc2ccccc2)c2ccccc21	102.1
CCOc1ccc2nc(SCC)[nH]c2c1	127.3
Cc1cc(C)nc(NC2=NCCN2)n1	48.1*
COc1ccc(-c2cc(=Nc3ccc(C)cc3C)c3cc(O)ccc3o2)cc1	99.9
O=C(O)C(Cc1ccccc1)N1C(=O)/C(=C/c2ccccc2)SC1=S (stereo not drawn)	97.0
OCCN=c1cc(-c2ccccc2)oc2ccc(Cl)cc12	41.3*
CCN(CC)CCNc1nc(C)cc(C)n1	101.8
COC(=O)COc1ccc2ccccc2c1	102.8
COC(=O)c1ccc(NN)cc1	81.0*
CN(c1ccccc1C(=O)O)S(=O)(=O)c1ccc2c3c(cccc13)C(=O)N2	49.6*
COc1ccc2[nH]c3nc(=S)[nH]nc3c2c1	100.8
CN(C)Cc1ccc2ccc3cccc4ccc1c2c34	11.7*
O=C(Nc1cccc(Cl)c1)n1ncc2cc(Cl)ccc21	84.8
CCOC(=O)c1cc(-c2ccccc2)n(CCC(=O)O)c1C	88.3
COC(=O)C1=C(C(F)(F)F)OC(C)=C(C#N)C1c1ccccc1-c1ccccc1 (stereo not drawn)	98.6
CCc1nnc(SCc2ccccc2)c2cc3occc3n12	90.6
SMILES	Vaccinia pol inh
NC(=O)CNC(=O)c1ccc2ccccc2n1	99.3
O=C(CSc1nnc2sc3ccccc3n12)c1cccs1	99.5
O=C(COC(=O)CC12CC3CC(CC(C3)C1)C2)NCc1ccc(F)cc1	101.7
COc1ccc(CSC2=C(C#N)C(=O)NC3(CCCCC3)S2)cc1	70.8*
Cc1ccc(N/C(=C/C(=O)c2ccccc2)C(=O)O)cc1Br	98.8
CC(C)N(C(=O)CSC1=NCCS1)c1ccccc1	96.8
CC1(C)CCCC(C)(C)N1OC(=O)c1ccc(N)cc1	99.1
CC(=O)Nc1cccc(-c2nc3ccccc3[nH]2)c1	89.5
CCCCC1CCC(c2ccc(C(=O)O)cc2)CC1 (stereo not drawn)	51.0*
Cn1nc(-c2ccccc2)c(/C=N/O)c1Cl	100.4
CCOc1ccc(-c2nc(=S)[nH][nH]2)cc1	101.1
O=C(CNC(=O)c1ccc(Cl)cc1)c1ccc(Cl)cc1	103.4
O=C1/C(=C/c2cc3ccccc3o2)CC/C1=C\c1cc2ccccc2o1	98.6
CC(C)(C)C(=O)COC(=O)c1ccccc1C(=O)c1ccccc1	94.1
CN(C)CC(O)Cn1c2ccc(Br)cc2c2cc(Br)ccc21 (stereo not drawn)	26.6*
O=C(O)c1cc2ccc3cccc4ccc(c1)c2c34	77.0*
